Compounds with a hit are over-represented: about 4.5% of the library has one in this group of screens.
ssDAF12 agonist = S. stercoralis DAF-12 activation, primary screen | HEK293 ssDAF-12/GRIP1 lit1-tk-luc reporter, luminescence; % of 3 µM dafachronic acid response | activation, % at 6.8 µM | 370,000 compounds, 1% hits;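 active means activation above the mean over all tested compounds plus 3 SD, cut at about 0.9% in these data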
hgDAF-12 ag = hgDAF-12 agonism, primary luciferase screen; 370,000 compounds, 1.8% hits; HEK293 GAL4-hgDAF12 UAS-luciferase reporter, agonist luminescence; normalized to butyrate control; activation, % at 6.8 µM;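 active means activation above a cutoff set at the mean of all screened compounds plus 3 SD, cut at about 10% in these data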
DAX1 inh-1 = blocks DAX1 repression of SF-1 activated StAR promoter; 370,000 compounds, 1.1% hits; inhibition, % at 6.8 µM; HEK293T StAR-luciferase reporter, SF-1/DAX-1 repression relief;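 active means inhibition above the mean over all tested compounds plus 3 SD, cut at about 3.6% in these data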;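 further: higher inhibition means more luminescence from relief of DAX-1 repression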
hcDAF-12 act = activates DAF-12 receptor from parasite H. contortus | HEK293 hcDAF-12 lit1-tk-luc reporter, luminescence; 0% DMSO, 100% Δ7-dafachronic acid | activation, % at 6.8 µM | 370,000 compounds, 1.4% hits | AID 652067;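 active means activation above the mean of all tested compounds plus 3 SD, cut at about 5.5% in these data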
DAX1 inh-2 = inhibitors of human orphan nuclear receptor DAX1 (NR0B1); P51843; HEK293 Gal4-DAX1 luciferase reporter, luminescence; inhibition, % at 6.75 µM; 340,000 compounds, 0.99% hits; AID 504766;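 active means inhibition above the mean over all tested compounds plus 3 SD, cut at about 4.2% in these data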;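 further: inhibition shows as a rise in luminescence from relieved DAX1 repression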
Target sequence (P51843 207-470 limits assumed): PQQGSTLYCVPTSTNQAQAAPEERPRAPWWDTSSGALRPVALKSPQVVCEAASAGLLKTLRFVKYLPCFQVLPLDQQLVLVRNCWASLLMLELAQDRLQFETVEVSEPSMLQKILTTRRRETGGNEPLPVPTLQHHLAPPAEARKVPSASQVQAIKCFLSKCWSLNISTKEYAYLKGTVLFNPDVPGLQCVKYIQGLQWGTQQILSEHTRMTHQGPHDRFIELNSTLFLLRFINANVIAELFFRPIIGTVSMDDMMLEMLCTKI
FXN GAA850 act = increases GAA850 frataxin promoter reporter activity | HEK293 lucGAA850 FXN promoter luciferase reporter, 24 h; percent of 10 µM SAHA response | activation, % at 6 µM | 360,000 compounds, 0.56% hits | AID 540364;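 active means activation above the average of all compounds screened plus 3 SD, cutoff fixed separately per campaign, cut at about 7.5% in these data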
LXRb hcDAF ctr = counter-screen for hcDAF-12 agonists: agonists of human LXR-beta. shares compounds with hcDAF-12 act. HEK293 Gal4-LXR tk-luc reporter, luminescence, 24 h; normalized: DMSO 0%, positive control 100%. activation, % at 6.8 µM. 3,400 tested, under 10 active. AID 743027;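 active means mean percent activation of the reporter above a cutoff set as the average over tested compounds plus their standard deviation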
Target sequence (P55055 whole entry, looked up, the tested form may be a part): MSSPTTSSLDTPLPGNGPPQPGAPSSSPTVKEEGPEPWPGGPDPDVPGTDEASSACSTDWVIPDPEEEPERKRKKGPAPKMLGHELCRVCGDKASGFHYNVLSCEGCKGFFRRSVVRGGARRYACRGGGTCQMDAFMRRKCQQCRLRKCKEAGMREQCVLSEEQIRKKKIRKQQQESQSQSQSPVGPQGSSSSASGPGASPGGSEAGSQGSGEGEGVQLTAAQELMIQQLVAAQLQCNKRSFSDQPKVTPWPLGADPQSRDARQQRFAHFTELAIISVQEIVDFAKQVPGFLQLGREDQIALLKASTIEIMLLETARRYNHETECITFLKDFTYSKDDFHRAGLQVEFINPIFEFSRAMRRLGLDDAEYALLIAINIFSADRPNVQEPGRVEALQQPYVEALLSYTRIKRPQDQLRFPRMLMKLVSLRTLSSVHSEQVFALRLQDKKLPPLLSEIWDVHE
hcDAF12 ag = hcDAF-12 agonism, confirmation assay; shares compounds with hcDAF-12 act; HEK293 hcDAF-12 lit1-tk-luc reporter, luminescence; % of Δ7-dafachronic acid response; activation, % at 6.8 µM; 3,400 compounds, 61% hits;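 active means mean activation across triplicate tests above the threshold derived from the earlier primary screen, cut at about 5.5% in these data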
Of the large screens only hits and unclear results are named; the others gave an inactive call (follow-up assays come after a bar, where shown).

COC(=O)C1CN(C2CCCC2)CCS(=O)(=O)N1Cc1cn(Cc2ccc(Cl)cc2)nn1 (configuration not stated)	none (no result: DAX1 inh-2, FXN GAA850 act)
O=C1C(Cl)=C(Nc2ccccc2)C(=O)c2ccccc21	hcDAF-12 act 7.9 | LXRb hcDAF ctr inactive | hcDAF12 ag inactive
O=[N+]([O-])c1ccc2cn[nH]c2c1	hcDAF-12 act 8.3 | LXRb hcDAF ctr inactive | hcDAF12 ag inactive
O=C1/C(=C\c2ccc3ccccc3c2)CCCc2ccccc21	none
CCOc1ccc(-n2c(SCC(=O)c3ccc4ccccc4c3)nnc2-c2ccc(OC)cc2)cc1	none (no result: DAX1 inh-2, FXN GAA850 act)
CNc1ccccc(-c2ccc3ccccc3n2)c1=O	hcDAF-12 act 7.0 | LXRb hcDAF ctr inactive | hcDAF12 ag 7.2
CCc1noc(C)c1C(=O)Nc1nc2c(F)cc(F)cc2s1	hcDAF-12 act 10.6 | LXRb hcDAF ctr inactive | hcDAF12 ag inactive
Cc1ccc(C)c(S(=O)(=O)Nc2ccc(O)c3ccccc23)c1	hcDAF-12 act 8.0 | LXRb hcDAF ctr inactive | hcDAF12 ag inactive
c1ccc2c(c1)OCc1cn[nH]c1-2	none
NC(=O)C1CCCN(C(=S)Nc2ccccc2)C1 (configuration not stated)	none
CN(C)/C=N/c1nc2ccc3c(c2s1)CCCC3	hgDAF-12 ag 10.6, hcDAF-12 act 6.7 | LXRb hcDAF ctr inactive | hcDAF12 ag 6.4
CC[N+](CC)(CC)CC(=O)Nc1ccc(SC(F)F)cc1	none
CC(C)(C)N(Cc1cn(Cc2ccccc2)nn1)S(=O)(=O)c1ccc(F)cc1Br	none (no result: DAX1 inh-2, FXN GAA850 act)
COc1ccc(C(=O)CN2Cc3ccccc3C2=N)cc1	ssDAF12 agonist 2.1, hgDAF-12 ag 12.6, hcDAF-12 act 17.6 | LXRb hcDAF ctr inactive | hcDAF12 ag 9.5
COC(=O)[C@]12C[C@H](CC(=O)N3CCCC3)C(=O)N(Cc3ccco3)C1=C[C@H](C1CCCC1)O[C@@H]2C	none (no result: DAX1 inh-2, FXN GAA850 act)
C=CCNc1nc(-c2ccc(OC)cc2OC)cs1	hgDAF-12 ag 11.1, hcDAF-12 act 8.1 | LXRb hcDAF ctr inactive | hcDAF12 ag 8.0
Cc1ccc(-c2ccc(C)c(N)c2C)c(C)c1N	none
Cc1cc(Nc2cccc([N+](=O)[O-])c2)c2ccccc2n1	none
CC1CCc2c(nc3sc4c(c3c2N)CCCC4)C1 (configuration not stated)	hgDAF-12 ag 21, hcDAF-12 act 7.1 | LXRb hcDAF ctr inactive | hcDAF12 ag inactive
CCc1ccc2oc(-c3cc(N)ccc3O)nc2c1	hcDAF-12 act 8.3 | LXRb hcDAF ctr inactive | hcDAF12 ag 7.7
COc1ccc2c(C(=O)c3ccc(Cl)cc3)n(CCCC(N)=O)[n+]([O-])c2c1	hcDAF-12 act 6.9 | LXRb hcDAF ctr inactive | hcDAF12 ag inactive
O=[N+]([O-])c1cccc(COc2cccc(CN3CCCC3)c2)c1	none
CC(C)C(=O)N1CCC(Oc2cccnc2)CC1	none (no result: DAX1 inh-2, FXN GAA850 act)
CCOC(=O)c1[nH]c2ccccc2c1NC(=O)CC(C)(C)C	hcDAF-12 act 6.8 | LXRb hcDAF ctr inactive | hcDAF12 ag inactive
COc1ccccc1N1C(=O)CC(N(O)c2ccccc2)C1=O (configuration not stated)	hcDAF-12 act 6.7 | LXRb hcDAF ctr inactive | hcDAF12 ag inactive
CCOC(=O)N1CCN(c2ncnc3c2cnn3-c2ccc(OC)cc2)CC1	none
CCc1ccc(OCC(=O)NC(C)(C)C)cc1	hcDAF-12 act 11 | LXRb hcDAF ctr inactive | hcDAF12 ag inactive
O=[N+]([O-])c1ccccc1-c1ccc(C(=S)N2CCCC2)o1	ssDAF12 agonist 1.8, hcDAF-12 act 9.4 | LXRb hcDAF ctr inactive | hcDAF12 ag 9.7
CCOC(=O)c1cnn(-c2ncnc3sc4c(c23)CCC4)c1N	hcDAF-12 act 7.3 | LXRb hcDAF ctr inactive | hcDAF12 ag inactive
O=C(Nc1cccc2cccnc12)c1ccc2c(c1)OCCO2	hcDAF-12 act 8.7 | LXRb hcDAF ctr inactive | hcDAF12 ag 5.7
CC(C)C(=O)Nc1ccc(NC(=O)c2ccccn2)cn1	hcDAF-12 act 6.7 | LXRb hcDAF ctr inactive | hcDAF12 ag inactive
O=C(OCc1nc2ccccc2s1)c1cccc(S(=O)(=O)N2CCOCC2)c1	hcDAF-12 act 7.7 | LXRb hcDAF ctr inactive | hcDAF12 ag 9.2
Cc1cc(NC(=O)c2ccccc2O)nc(C)n1	hcDAF-12 act 7.7 | LXRb hcDAF ctr inactive | hcDAF12 ag inactive
Cc1cccc(N2CCN(C(=S)c3ccc(-c4ccccc4[N+](=O)[O-])o3)CC2)c1	none
COc1ccc(CNS(=O)(=O)c2cn(C)c(=O)n(C)c2=O)cc1	none
C[C@H]1Cn2nncc2Cn2c3ccccc3c(=O)n21	none (no result: DAX1 inh-2, FXN GAA850 act)
Cc1ccc(NC(=O)c2sc(N)nc2C)cc1	hgDAF-12 ag 11.2, hcDAF-12 act 6.9 | LXRb hcDAF ctr inactive | hcDAF12 ag inactive
O=C(CSc1nc2ccccc2s1)Nc1cc(S(=O)(=O)N2CCOCC2)ccc1O	hcDAF-12 act 9.7 | LXRb hcDAF ctr inactive | hcDAF12 ag inactive
CCOC(=O)c1cnc(Nc2nc3ccccc3o2)nc1C	hgDAF-12 ag 10.9, DAX1 inh-1 4.2, hcDAF-12 act 6.8 | LXRb hcDAF ctr inactive | hcDAF12 ag inactive
O=C(Nc1ccccc1SC(=O)c1ccccc1)c1ccccc1	ssDAF12 agonist 1.8, hcDAF-12 act 7.8, DAX1 inh-2 4.4 | LXRb hcDAF ctr inactive | hcDAF12 ag 9.9
COC(=O)C1=C(C)N(Cc2cccc(C(F)(F)F)c2)C(=NCc2ccccc2C(F)(F)F)NC1c1ccc(Cl)cc1 (configuration not stated)	none (no result: DAX1 inh-2, FXN GAA850 act)
CC(=O)C1=C(O)C(=O)N(CCc2ccccc2)C1c1ccccc1[N+](=O)[O-] (configuration not stated)	hcDAF-12 act 7.3 | LXRb hcDAF ctr inactive | hcDAF12 ag inactive
CCN(CC)S(=O)(=O)c1ccc(NC(=O)COC(=O)c2ccc(-n3nc(C)cc3C)cc2)cc1	none
NC(=S)Nc1nc2ccccc2s1	hcDAF-12 act 7.9 | LXRb hcDAF ctr inactive | hcDAF12 ag 7.0
Cc1ccc(C2CCC3(CCC(=O)N3CCO)CC2)cc1 (configuration not stated)	none (no result: DAX1 inh-2, FXN GAA850 act)
CC1CCN(c2ccc(C(=O)O)cc2NS(=O)(=O)c2ccc(C(C)(C)C)cc2)CC1	none (no result: DAX1 inh-2, FXN GAA850 act)

High-throughput results: PubChem, The Scripps Research Institute Molecular Screening Center
